Assay [1] deals with alpha-glucosidase (Oryza sativa, rice) (UniProt Q653V4). Briefly: Counterscreen for Glucocerebrosidase Inhibitors: qHTS Assay for Rice alpha-Glucosidase at pH 5.0 (AID 997). The conditions noted are these: rice alpha-glucosidase enzyme activity; series mostly up to 76.9 µM. The gist of the method:
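Endpoint fluorogenic assay at pH 5.0: compounds (0.7 nM to 77 uM) titrated against 4 nM rice enzyme and 400 uM 4-MU-alpha-glucoside for 20 min at room temperature; NaOH/glycine stop, read ex 365/em 440 nm, Hill-fitted AC50.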
(Counterscreens check selectivity or assay interference.)

For assay [2], the target named is DNA repair nuclease/redox regulator APEX1 (Homo sapiens) (UniProt P27695). In words: qHTS Validation Assay for Inhibitors of the Human Apurinic/apyrimidinic Endonuclease 1 (APE1) (AID 1705;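 further: TAMRA fluorescence gain over two minutes as APE1 cuts a quenched THF abasic duplex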). The conditions noted are these: purified APE1 endonuclease activity, fluorescence, titration; series mostly up to 57.1 µM. The gist of the method: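 Substrate: 50 nM final fluorophore/quencher THF-abasic duplex. Enzyme preincubated with compounds 15 min, RT. Progress derived from fluorescence difference, third minus first kinetic read.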
DNA repair nuclease/redox regulator APEX1 (Homo sapiens), sequence (P27695 whole entry, looked up): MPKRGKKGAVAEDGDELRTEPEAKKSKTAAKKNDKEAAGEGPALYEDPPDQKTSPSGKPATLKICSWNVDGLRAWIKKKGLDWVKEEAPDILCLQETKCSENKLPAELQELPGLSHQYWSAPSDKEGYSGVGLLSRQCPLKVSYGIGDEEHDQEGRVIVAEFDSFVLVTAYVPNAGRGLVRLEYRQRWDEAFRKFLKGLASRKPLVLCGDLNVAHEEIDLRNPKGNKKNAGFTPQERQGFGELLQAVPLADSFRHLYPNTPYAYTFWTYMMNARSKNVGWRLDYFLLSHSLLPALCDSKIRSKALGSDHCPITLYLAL
A general note: qHTS replaces the single test concentration by a dilution series.

The target of assay [3] is Endonuclease 4 (Escherichia coli (strain K12)) (UniProt P0A6C1). Briefly: Counterscreen for APE1 Inhibitors: qHTS Validation Assay for Inhibitors of Endonuclease IV (AID 1708). The conditions noted are these: E. coli endonuclease IV, DNA cleavage fluorescence; series mostly up to 57.1 µM. In short, it runs like this: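 Conditions: 2 nM enzyme, 50 nM TAMRA/BHQ-2 substrate, pH 7.5 Tris buffer with 2 mM MgCl2, RT. Compound preincubation 15 min; readout three fluorescence reads 60 s apart, third-minus-first.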

Assay [4] is described as follows: qHTS for differential inhibitors of proliferation of Plasmodium falciparum line 7G8 (AID 1815).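 Further: parasite growth measured after three days of incubation.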 Further: potency means the concentration at half of the fitted maximal effect. The settings on record: Plasmodium falciparum 7G8 proliferation inhibition; series mostly up to 28.7 µM.
A short description of assay [5]: qHTS for differential inhibitors of proliferation of Plasmodium falciparum line D10 (AID 1877).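 Further: parasites grown with compound for 72 h before DNA staining.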 Further: potency means the concentration at half of the fitted maximal effect. The conditions noted are these: series mostly up to 28.7 µM.
Assay [6] can be described thus: qHTS for differential inhibitors of proliferation of Plasmodium falciparum line Dd2 (AID 1882). Further: nearly all actives have a fitted effect of over 65% in size. Further: potency means the concentration at half of the fitted maximal effect. The conditions noted are these: Potency: Plasmodium falciparum Dd2 proliferation inhibition; series mostly up to 28.7 µM. In short, it runs like this:
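SYBR Green DNA fluorescence (ex 485, em 535 nm) after overnight lysis quantifies parasite growth; compound exposure lasted 72 h at 37 C on infected red cells at 2.5% hematocrit, 0.3% parasitemia (final). Artemisinin 0.29 uM and vehicle wells define normalization.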

The target of assay [7] is Ferritin light chain (Equus caballus) (UniProt P02791). In words: qHTS Validation Assay for Identification of Novel General Anesthetics (AID 2323). The conditions noted are these: horse apoferritin, anesthetic-site fluorescent probe displacement; series mostly up to 76.9 µM. The gist of the method: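 Normalized fluorescence response, scaled between free 1-AMA and 1-AMA/apoferritin complex, fitted to a four-parameter Hill equation for concentration-effect values. Binding mix: 10 uM horse-spleen apoferritin, 50% saturated 1-AMA in PBS; read 380/535 nm after 10 min.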
Ferritin light chain (Equus caballus), sequence (P02791 2-175 limits assumed): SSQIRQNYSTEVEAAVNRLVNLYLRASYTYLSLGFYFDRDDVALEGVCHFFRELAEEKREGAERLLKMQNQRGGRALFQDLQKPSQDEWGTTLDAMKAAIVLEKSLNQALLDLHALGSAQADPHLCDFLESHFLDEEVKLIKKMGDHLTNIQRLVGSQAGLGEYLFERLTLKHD

Assay [8] has as its target ATP-dependent DNA helicase Q1 (Homo sapiens) (UniProt P46063). Briefly: qHTS Validation Assay for Inhibitors of RecQ-Like Dna Helicase 1 (RECQ1) (AID 2353). The conditions noted are these: recombinant RECQ1 helicase DNA unwinding assay; series mostly up to 25.6 µM. In short, it runs like this:
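RECQ1T1 50 nM; forked duplex (20 bp + 30-nt ss tails) 200 nM, ATP 2 mM final; pH 8.0, 2 mM MgCl2, 2.5 ug/ml poly(dI-dC); 15 min compound preincubation; discontinuous kinetic read over 2 h at RT.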

Assay [9] can be described thus: Counterscreen for APE1 Inhibitors: Fluorescent Dye Displacement Validation Assay (AID 1707). The conditions noted are these: fluorescent dye displacement from DNA; series mostly up to 57.1 µM. In short, it runs like this: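 Reaction mixture of 250 nM Thiazole Orange and 50 nM double-stranded abasic-site DNA was dispensed, compounds were pin-transferred, and fluorescence was read at endpoint (480 nm ex, 540 nm em). Reduced fluorescence indicated dye displacement by DNA binding.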

The nature of assay [10]: qHTS for differential inhibitors of proliferation of Plasmodium falciparum line GB4 (AID 1816).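 Further: parasite growth measured after 72 h incubation.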 Further: potency means the concentration at half of the fitted maximal effect. The conditions noted are these: Potency: Plasmodium falciparum GB4 proliferation inhibition; series mostly up to 28.7 µM.
Assay [11] is described as follows: qHTS for differential inhibitors of proliferation of Plasmodium falciparum line 3D7 (AID 1876). Further: potency means the concentration at half of the fitted maximal effect. The conditions noted are these: P. falciparum 3D7 proliferation inhibition; series mostly up to 28.7 µM.
A short description of assay [12]: qHTS for differential inhibitors of proliferation of Plasmodium falciparum line HB3 (AID 1886).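 Further: parasites grown with compound for 72 h before SYBR Green readout.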 Further: potency means the concentration at half of the fitted maximal effect. The conditions noted are these: Potency: Plasmodium falciparum HB3 proliferation inhibition; series mostly up to 28.7 µM.
A short description of assay [13]: qHTS Assay for Modulators of Human Peripheral Myelin Protein 22 (PMP22) Expression/Activity (AID 1967; active means well fitted curve in the direction sought with a large enough effect in the signal ratio; the % refers to the signal ratio). The settings on record: Cell-based PMP22 reporter, dual-color luciferase ratio, 0% = compound-free control cells, mouse Pmp22 promoter in mouse Schwann cells; series mostly up to 115 µM. In short, it runs like this:
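Engineered MSC80 cells, Pmp22-promoter green and EF-alpha red luciferase reporters; 24h compound treatment at 37 °C. Concentration-response fits on green, red and ratio signals, each overlap-corrected, with %Activity normalized to untreated wells.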

The target in assay [14] is RecQ-like DNA helicase BLM (Homo sapiens) (UniProt P54132). In words: qHTS Validation Assay for Inhibitors of Bloom's syndrome helicase (BLM) (AID 2364). Further: potency means the concentration at half of the fitted maximal effect. The conditions noted are these: BLM helicase DNA unwinding, fluorescence, in vitro; series mostly up to 57.1 µM. The gist of the method: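 50 nM BLM preincubated 15 min at room temperature with compound in pH 8.0 Tris buffer containing 2.5 ug/ml poly(dI-dC); started with 200 nM TAMRA/BHQ-2 forked duplex and 2 mM ATP (final). Unwinding read as TAMRA fluorescence increase, two reads 2 h apart.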
RecQ-like DNA helicase BLM (Homo sapiens), sequence (P54132 whole entry, looked up): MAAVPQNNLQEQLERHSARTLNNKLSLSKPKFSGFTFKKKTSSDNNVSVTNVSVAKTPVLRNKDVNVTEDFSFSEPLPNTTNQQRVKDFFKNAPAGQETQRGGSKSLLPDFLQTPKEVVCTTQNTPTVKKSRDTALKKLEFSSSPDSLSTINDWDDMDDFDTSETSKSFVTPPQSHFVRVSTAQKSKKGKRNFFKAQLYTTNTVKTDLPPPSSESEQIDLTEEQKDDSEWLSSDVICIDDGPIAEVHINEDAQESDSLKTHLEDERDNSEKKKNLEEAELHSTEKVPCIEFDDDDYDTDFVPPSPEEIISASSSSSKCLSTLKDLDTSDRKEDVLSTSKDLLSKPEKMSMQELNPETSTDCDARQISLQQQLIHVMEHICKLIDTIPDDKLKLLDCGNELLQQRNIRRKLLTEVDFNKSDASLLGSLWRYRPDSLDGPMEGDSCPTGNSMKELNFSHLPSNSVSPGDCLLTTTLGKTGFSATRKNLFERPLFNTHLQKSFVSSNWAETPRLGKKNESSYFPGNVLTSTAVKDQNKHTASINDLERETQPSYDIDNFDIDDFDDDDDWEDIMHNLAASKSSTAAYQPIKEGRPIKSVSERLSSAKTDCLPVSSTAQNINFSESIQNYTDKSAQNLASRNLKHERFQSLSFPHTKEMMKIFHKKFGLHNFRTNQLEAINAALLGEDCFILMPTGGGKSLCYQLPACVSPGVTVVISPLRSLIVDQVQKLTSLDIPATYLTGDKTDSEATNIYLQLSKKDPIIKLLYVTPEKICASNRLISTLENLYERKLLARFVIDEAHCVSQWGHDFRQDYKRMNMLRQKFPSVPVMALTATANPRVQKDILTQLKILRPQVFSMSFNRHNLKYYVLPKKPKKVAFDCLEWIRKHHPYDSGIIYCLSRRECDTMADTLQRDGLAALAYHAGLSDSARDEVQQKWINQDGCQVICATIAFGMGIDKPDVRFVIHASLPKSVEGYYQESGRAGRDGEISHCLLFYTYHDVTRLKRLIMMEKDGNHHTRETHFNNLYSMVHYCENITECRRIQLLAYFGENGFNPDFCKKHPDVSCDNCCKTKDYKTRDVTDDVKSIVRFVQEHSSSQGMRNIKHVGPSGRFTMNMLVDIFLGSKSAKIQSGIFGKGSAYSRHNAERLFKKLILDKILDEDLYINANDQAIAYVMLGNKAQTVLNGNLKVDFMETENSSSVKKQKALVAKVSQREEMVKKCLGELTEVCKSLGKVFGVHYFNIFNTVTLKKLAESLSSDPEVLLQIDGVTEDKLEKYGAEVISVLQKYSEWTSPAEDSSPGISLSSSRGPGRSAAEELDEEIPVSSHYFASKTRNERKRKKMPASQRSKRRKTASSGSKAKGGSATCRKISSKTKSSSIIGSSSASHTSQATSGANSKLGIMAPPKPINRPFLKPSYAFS

Assay [15] in a line: qHTS for differential inhibitors of proliferation of Plasmodium falciparum line W2 (AID 1883).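 Further: parasites grown with compound for 72 h before lysis and staining.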 Further: potency means the concentration at half of the fitted maximal effect. The conditions noted are these: Potency: Plasmodium falciparum W2 proliferation inhibition; series mostly up to 28.7 µM.

Molecules are shown by their SMILES. Inconclusive results are not listed. Active and inactive are the calls of the source. Unless noted, the call rests on the fitted dose curve; in most records, active means well fitted curve in the direction sought with a large enough effect; inconclusive means small, poorly fitted or top-dose-only effect, or another doubt; inactive means no such curve, though single readings can be large; an effect the other way counts as inactive or inconclusive.

ATP-dependent DNA helicase Q1 (Homo sapiens), sequence (P46063 whole entry, looked up): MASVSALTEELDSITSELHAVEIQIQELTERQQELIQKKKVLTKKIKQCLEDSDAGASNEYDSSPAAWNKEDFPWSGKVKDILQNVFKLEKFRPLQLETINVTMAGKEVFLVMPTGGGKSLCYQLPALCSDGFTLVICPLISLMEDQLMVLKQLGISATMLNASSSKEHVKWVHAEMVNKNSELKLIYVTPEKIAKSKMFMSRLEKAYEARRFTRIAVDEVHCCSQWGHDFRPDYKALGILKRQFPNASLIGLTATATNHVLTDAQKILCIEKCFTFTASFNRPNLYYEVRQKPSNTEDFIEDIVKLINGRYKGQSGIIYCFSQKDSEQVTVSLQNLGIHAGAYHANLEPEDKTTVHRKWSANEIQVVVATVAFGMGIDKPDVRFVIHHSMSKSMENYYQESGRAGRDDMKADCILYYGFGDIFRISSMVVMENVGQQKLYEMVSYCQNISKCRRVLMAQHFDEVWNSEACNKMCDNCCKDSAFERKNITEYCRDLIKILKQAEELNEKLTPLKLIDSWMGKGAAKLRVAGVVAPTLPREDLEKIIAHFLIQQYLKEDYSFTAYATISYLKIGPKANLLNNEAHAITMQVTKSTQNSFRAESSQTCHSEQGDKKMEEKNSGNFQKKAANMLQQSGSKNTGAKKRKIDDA

With `Nc1ncnc2c1ncn2C1CCCC1`, in [1], the call was inactive. Moreover, the Potency entry in assay [2], in assay [3], in assay [4], in assay [5], in [6] and in assay [7] was “inactive” in each case. In addition, the Potency result in assay [8] was “inactive”.
For the molecule `NC(=O)c1cc[n+](CC2=C(C(=O)O)N3C(=O)[C@@H](NC(=O)[C@@H](c4ccccc4)S(=O)(=O)[O-])[C@H]3SC2)cc1`, the Potency entry in assay [9], in [4], in [10], in assay [11], in assay [5] and in assay [6] was “inactive” each time. The Potency result in assay [12], in assay [7] and in assay [14] was “inactive” in each case. In addition, the result in assay [13] was inactive.
For `NCC(O)C1CCCCCCC1` (centres undefined), the Potency result in assay [2], in assay [9], in assay [3], in assay [11], in [5] and in assay [12] was “inactive” in each case. The Potency result in assay [8] is “inactive”. Moreover, the Potency is 12.6 µM (active) in assay [4], 5.62 µM (active) in [10], 8.91 µM (active) in assay [6] and 3.16 µM (active) in assay [15].
For the molecule `[N-]=[N+]=Nc1ccc(C(=O)CSC[C@H](NC(=O)CC[C@H](N)C(=O)O)C(=O)NCC(=O)O)cc1`, the Potency result in assay [9], in assay [4], in assay [11], in assay [5], in [6] and in assay [12] was “inactive” in each case. In [14], the Potency is 28.2 µM (active).
As for `N=C(N)c1ccc(OCCCCCOc2ccc(C(=N)N)cc2)cc1` (tested in a mixture with another compound), in assay [1], the call was inactive. In addition, the Potency entry in [2], in [3], in assay [7], in [8] and in assay [14] was “inactive” in each case. Further, the Potency in assay [4] is 0.282 µM (active); in [10] it was 0.251 µM (active); in assay [11] it was 0.0891 µM (active); in assay [5], 0.199 µM (active); in assay [6], 1 µM (active); in [15], 0.355 µM (active). Moreover, the Potency in assay [12] was 0.224 µM (active).
Regarding `CCn1c(=O)[nH]c2cc(Cl)c(Cl)cc21`, the outcome in [1] was inactive. The Potency result in assay [2], in [9], in [3], in [4], in assay [10] and in [11] was “inactive” throughout. For the same molecule, the Potency entry in assay [5], in assay [6], in [15], in assay [12] and in assay [7] was “inactive” throughout.
As for `O=C1Cc2c([nH]c3ccc(Br)cc23)-c2ccccc2N1`, the molecule was classed as inactive in assay [1]. Besides, the Potency entry in assay [2], in assay [9] and in assay [7] was “inactive” each time. Besides, the Potency was 8.91 µM (active) in assay [4]; 10 µM (active) in assay [10]; 11.2 µM (active) in assay [11]; 11.2 µM (active) in assay [5]; 10 µM (active) in [15]; 12.6 µM (active) in assay [12].
On to `O=c1oc(Cl)c(Cl)c2ccccc12`, for which, in assay [1], the molecule was classed as inactive. For the same molecule, the Potency entry in assay [9], in [10], in assay [11], in [5], in [6] and in assay [12] was “inactive” in each case. Moreover, the Potency result in [8] is “inactive”.
On to `CC(=O)[C@H]1CCC2C3CC=C4C[C@@H](OS(=O)(=O)O)CC[C@]4(C)C3CC[C@@]21C` (some centres undefined), for which the Potency entry in assay [9], in assay [3], in [4], in assay [10], in [11] and in [5] was “inactive” in each case. Besides, the Potency entry in assay [6], in [15], in assay [12] and in assay [7] was “inactive” in each case.

Source of the values: PubChem BioAssay (NCATS).
